Data as given in PubChem BioAssay (NCATS).
Where “and” joins values, the source holds several entries; their conditions need not be identical. Identical values can stand only once. Inconclusive results are not listed. Values without a mark were called inactive. Calls of active or inactive are those of the source. Calls follow the shape of the dose curve; as a rule, active = well fitted inhibition curve with a large enough effect in the repeat runs; inconclusive = weak or mixed curves; inactive = flat fitted curve, though single readings scatter.

molecular target: Cytochrome P450 2D6 (Homo sapiens) (UniProt P10635); assay: Cytochrome P450 family 2 subfamily D member 6 (CYP2D6) small molecule antagonists: luciferase biochemical (cell-free) qHTS assay (AID 1645840); conditions: P450-Glo CYP2D6 enzyme, luciferin luminescence, 1 h; series mostly up to 57.4 µM; activity change, negative = inhibition: at the top concentration; also: nearly all actives have a fitted effect of over 55% in size
Sequence (P10635 whole entry, looked up): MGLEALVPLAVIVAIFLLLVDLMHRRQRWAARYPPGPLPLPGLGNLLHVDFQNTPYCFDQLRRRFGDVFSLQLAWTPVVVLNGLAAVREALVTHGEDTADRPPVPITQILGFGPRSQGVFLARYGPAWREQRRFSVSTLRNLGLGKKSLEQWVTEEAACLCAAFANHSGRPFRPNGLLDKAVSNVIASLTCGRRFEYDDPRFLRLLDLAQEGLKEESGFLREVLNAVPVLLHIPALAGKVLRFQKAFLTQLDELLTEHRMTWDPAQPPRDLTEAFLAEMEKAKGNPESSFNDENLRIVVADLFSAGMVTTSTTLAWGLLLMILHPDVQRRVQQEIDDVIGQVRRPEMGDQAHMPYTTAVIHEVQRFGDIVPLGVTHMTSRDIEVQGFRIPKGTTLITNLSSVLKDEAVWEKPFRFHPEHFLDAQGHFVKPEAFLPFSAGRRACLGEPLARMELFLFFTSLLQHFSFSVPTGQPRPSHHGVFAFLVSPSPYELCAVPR
Description: National Center for Advancing Translational Sciences [NCATS] Assay Overview: Cytochrome P450 (CYP) enzymes are membrane-bound hemeproteins that play a key role in metabolism of drugs and xenobiotics. Assaying the effect of chemicals on CYP isozymes is useful to minimize the adverse drug reactions and toxicities in drug development process. Chemical compounds were tested for their effect on CYP enzyme activities by using P450-Glo (TM) screening systems (Promega Corporation, Madison, WI). These systems provide a luminescent method containing proluciferin substrates and are converted to luciferin products by CYP isozymes. The luciferin products formed are detected with a luciferin detection reagent, and the amount of light produced is proportional to CYP activity. P450-Glo (TM) CYP2D6 screening system (Catalog. No. V9890) was used to detect the compounds that interfere in CYP2D6 activity.
Assay Protocol Summary: Two ul of enzyme-substrate mix was dispensed into medium binding white/solid 1536-well plates (Greiner Bio-One North America Inc., Monroe, NC) using a Flying Reagent Dispenser (FRD, Aurora Discovery, San Diego, CA). […] The assay plates were incubated at room temperature for 10 min. Then 2 ul of NADPH regeneration solution was added to each well of the assay plates using an FRD and incubated at room temperature for 1 h. The reaction was stopped by adding 4 ul of detection reagent using an FRD and after 20 min incubation at room temperature, the luminescence signal was measured using a ViewLux plate reader (Perkin Elmer, Shelton, CT). Data were expressed as relative luminescence units.
% is scaled to controls: 0 for no effect and ±100 for the full control effect; potency is read from the fitted curve at half-maximal effect.

Compound | Potency | activity change, negative = inhibition
CCCCCCCCCCCCCCCC[N+](C)(C)C | 871 nM (active) and 849 nM (active) | 
CC(=O)[O][Hg][c]1ccccc1 | 0.617 µM (active) | 
C=CCC1=C(C)C(OC(=O)C2C(C=C(C)C)C2(C)C)CC1=O (stereo not given) | 23.8 µM (active) | 
CCc1c(C(=O)C(N)=O)c2c(OCC(=O)O)cccc2n1Cc1ccccc1 |  | -12.7%
Cc1ccccc1-n1c(Cn2ncc3c(N)ncnc32)nc2cccc(C)c2c1=O |  | 7.84%
O=[N+]([O-])/N=C1\NCCN1Cc1ccc(Cl)nc1 |  | 0.386%
Nc1c(Cl)c(Cl)c(Cl)c(Cl)c1Cl |  | 9.39% [at 115 µM]
COC(=O)c1cncn1C(C)c1ccccc1 (stereo not given) | 7.76 µM (active) | 
O=C(O)CCCOc1ccc(Cl)cc1Cl |  | 7.48% [at 115 µM]
OCCCBr |  | 10.9% [at 115 µM]
C1CCC(NC2CCCCC2)CC1 | 1.23 µM (active) | 
COc1ccc(N(C(=O)Oc2c(C)cccc2C)c2ccnc(Nc3ccc(N4CCN(C)CC4)cc3)n2)c(OC)c1 | 1.9 µM (active) | 
Fc1cc(Br)ccc1CBr |  | -4.93%
CC(C)(C)NC[C@H](O)c1ccc(O)cc1Cl |  | -18.7%
S=C(SSC(=S)N1CCCCC1)N1CCCCC1 |  | -27.6%
O=C(NCC1CCOCC1)c1cnc(Nc2ccc(Cl)cc2Cl)nc1C(F)(F)F |  | -5.14%
CO/C=C(/C(=O)OC)c1ccccc1Oc1cc(Oc2ccccc2C#N)ncn1 | 39.9 µM (active) | 
O=C(O)CNC(=O)c1c(O)c2ccccc2n(Cc2ccccc2)c1=O |  | 11.8%
CCN1CCN(C(=O)Cc2ccc(Nc3ncc(F)c(Nc4ccc(C(=O)Nc5ccccc5Cl)cc4)n3)cc2)CC1 |  | -23.2%
CC(C)N(CCNC(=O)CN1CCCC1=O)C(C)C |  | 4.97%

Compound | Potency | activity change, negative = inhibition
O=C(Nc1ccccc1-c1ccc(Cl)cc1)c1cccnc1Cl | 22.4 µM (active) | 
Cc1ccc(Cl)c(O)c1 |  | 2.62%
CCCCc1ccc(C(=O)O)nc1 |  | 2.12%
C[C@]12COC(=O)C[C@@H]1CC[C@@H]1[C@H]2CC[C@@]2(C)[C@H]1CC[C@]2(C)O |  | 13.8%
O=[N+]([O-])c1cc([N+](=O)[O-])c2ccccc2c1 |  | -30.5% [at 115 µM]
Nc1ccc(Cl)cc1N | 25.9 µM (active) | 
CCOCCOC(C)=O | inactive | 
Nc1ccc(N=Nc2ccccc2)cc1 | 41.1 µM (active) | 
CCC1(CCC(C)C)C(=O)NC(=O)NC1=O |  | -0.198% [at 115 µM]
CC(=O)N(C)c1cccc(-c2ccnc3c(C(=O)c4cccs4)cnn23)c1 |  | 8.27%
Nc1ccc([N+](=O)[O-])cc1 |  | 0.0769% [at 115 µM]
COC(C)(C)CCCC(C)C/C=C/C(C)=C/C(=O)OC(C)C (stereo not given) |  | -22.1%
O=[N+]([O-])c1ccc([As](=O)(O)O)cc1 |  | 2.29%
CCCN(CCC)c1c([N+](=O)[O-])cc(S(N)(=O)=O)cc1[N+](=O)[O-] | 29.1 µM (active) | 
COc1nn(CSP(=S)(OC)OC)c(=O)s1 | 25.9 µM (active) | 
CCCCC(CC)COC(=O)c1ccccc1C(=O)OCC(CC)CCCC (stereo not given) |  | 6.05% [at 115 µM]
CC(O)CN1CCN(CC(=O)[O-])CCN(CC(=O)[O-])CCN(CC(=O)[O-])CC1.[Gd+3] (stereo not given) |  | 13.4%
CC(Cc1ccc(O)cc1)NCC(O)c1cc(O)cc(O)c1 (stereo not given) | 11 µM (active) | 
Cc1cc(O)ccc1Cl |  | -17.3%
ClC1=C(Cl)[C@]2(Cl)[C@@H]3[C@@H]4C[C@@H]([C@H]5O[C@@H]45)[C@@H]3[C@@]1(Cl)C2(Cl)Cl |  | 14.2% [at 115 µM]
